# Experimental data as given in PubChem BioAssay (EPA / NIEHS).
# Inconclusive results are not listed. Active and inactive are the calls of the source. How the source made its calls, unless noted: active means hit-call score of the fitted dose curve at least 0.9, where 1 is the maximum; inactive means score below 0.9.
# What was measured:
# [1] = ATG_NFI_CIS: Attagene CIS-FACTORIAL HepG2 Assay for human Nuclear Factor I (NFI) (AID 2282989); conditions: HepG2 cis-regulatory reporter, NFI response element transcription; actives raise or lower the signal
# How it was run: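 Read-out: reporter mRNA via RT-PCR plus capillary electrophoresis with fluorescence detection. Transiently transfected HepG2 (endogenous TF activity on cis promoters), 24 h compound exposure; gain or loss of signal fitted against DMSO.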
# [2] = target: Myc proto-oncogene protein (Homo sapiens) (UniProt P01106); assay: ATG_Myc_CIS: Attagene CIS-FACTORIAL HepG2 Assay for human Myelocytomatosis (Myc) Proto-Oncogene Transcription Factor (AID 2282990); conditions: HepG2, Attagene cis-reporter transcription factor activity; actives raise or lower the signal
# How it was run: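 DMSO-normalised, bidirectionally fitted reporter mRNA signal. HepG2 cells transfected with cis reporter constructs, treated 24 h; transcripts detected by RT-PCR, 6-FAM primer extension and CE.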
# [3] = ATG_NRF2_ARE_CIS: Attagene CIS-FACTORIAL HepG2 Assay for human Nuclear Factor Erythroid 2 Related Factor 2 (NFR2) response to Antioxidant Response Elements (ARE) (AID 2282992); conditions: HepG2 Attagene ARE/NRF2 reporter, transcription factor activity; actives raise or lower the signal;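 on AC50: reporter mRNA level measured by RT-PCR and capillary electrophoresis fluorescence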
# How it was run: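 Endogenous transcription factor activity in human liver HepG2 cells is tracked via a cis-element-driven reporter within a multiplexed set. mRNA induction is read by RT-PCR and capillary electrophoresis after 24 h, with DMSO as baseline.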
# [4] = ATG_Oct_MLP_CIS: Attagene CIS-FACTORIAL HepG2 Assay for human Octamer-Binding Transcription Factor (Oct) (AID 2282993); conditions: HepG2 Attagene cis-factorial Oct reporter, mRNA; actives raise or lower the signal
# How it was run: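 Read-out: reporter mRNA via RT-PCR plus capillary electrophoresis of 6-FAM-labelled fragments. Transiently transfected HepG2, 24 h exposure, endogenous TF activity on cis elements. Gain or loss of signal fitted relative to DMSO.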
# [5] = target: Cellular tumor antigen p53 (Homo sapiens) (UniProt P04637); assay: ATG_p53_CIS: Attagene CIS-FACTORIAL HepG2 Assay for human p53 Transcription Factor (AID 2282994); conditions: HepG2 p53 cis-element reporter, Attagene mRNA; actives raise or lower the signal
# How it was run: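 Steps: transfect HepG2 with multiplexed cis reporter constructs; dose chemicals 24 h; extract RNA, reverse-transcribe, PCR-amplify reporter sequences; FAM-label, HpaI-digest, resolve fragments by CE. Activity fitted both directions relative to DMSO.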
# [6] = BSK_3C_TissueFactor: BioMAP Diversity Plus: 3C Assay for Tissue Factor Biomarker Activity (AID 2282997); conditions: BioMAP 3C HUVEC, tissue factor biomarker readout; actives raise or lower the signal
# How it was run: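 HUVEC, 3C system, 24 h post-dose; Tissue Factor by ELISA; bidirectional fit vs DMSO baseline.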
# [7] = BSK_3C_uPAR: BioMAP Diversity Plus: 3C Assay for Urokinase-type plasminogen activator receptor (uPAR) Biomarker Activity (AID 2282998); conditions: BioMAP 3C HUVEC, uPAR biomarker ELISA; actives raise or lower the signal
# How it was run: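 HUVEC primary cells; 24 h post-dose; uPAR by ELISA; gain or loss of signal fitted bidirectionally vs DMSO baseline.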
# [8] = BSK_3C_VCAM1: BioMAP Diversity Plus: 3C Assay for Vascular cell adhesion molecule 1 (VCAM1) Biomarker Activity (AID 2282999); conditions: BioMAP 3C HUVEC, VCAM1 ELISA, cytokine-stimulated; actives raise or lower the signal
# How it was run: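 Vascular primary endothelium (human umbilical vein) was exposed to chemicals and assayed 24 h later. VCAM-1 levels came from ELISA, with DMSO serving as baseline for bidirectional fitting.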
# [9] = BSK_4H_Eotaxin3: BioMAP Diversity Plus: 4H Assay for Eotaxin 3 Biomarker Activity (AID 2283000); conditions: primary human endothelial cells (HUVEC); actives raise or lower the signal;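 on outcome: CCL26 protein level quantified by ELISA in parallel with SRB cytotoxicity check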
# How it was run: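 Readout is Eotaxin-3 (CCL26) level by ELISA in primary human umbilical vein endothelial cells harvested 24 h after chemical exposure; activity fitted in both directions against DMSO control.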
# [10] = target: human Peroxisome Proliferator-activated Receptor alpha (PPARa), PPARA (gene 5465) (UniProt Q07869); assay: ATG_PPARa_TRANS: Attagene TRANS-FACTORIAL HepG2 Assay for human Peroxisome Proliferator-activated Receptor alpha (PPARa) (AID 2283001; active means hit-call score of the fitted dose curve at least 0.9, where 1 is the maximum)
# How it was run: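 Exposure: 24 h, transiently transfected HepG2 cells. Endpoint: GAL4-UAS reporter mRNA, RT-PCR with capillary electrophoresis fluorescence. Baseline: DMSO; increases fitted.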
# [11] = target: human Peroxisome Proliferator-activated Receptor delta (PPARd), PPARD (gene 5467) (UniProt Q03181); assay: ATG_PPARd_TRANS: Attagene TRANS-FACTORIAL HepG2 Assay for human Peroxisome Proliferator-activated Receptor delta (PPARd) (AID 2283002; active means hit-call score of the fitted dose curve at least 0.9, where 1 is the maximum)
# How it was run: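 Measured quantity: GAL4-UAS reporter transcript induction in HepG2 after 24 h chemical dosing, with NR-Gal4 chimeras supplied by transient transfection. Detection by RT-PCR and capillary electrophoresis; upward fit against DMSO.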
# [12] = read-out: Intercellular Adhesion Molecule 1 (ICAM1), ICAM1 (gene 3383); assay: BSK_3C_ICAM1: BioMAP Diversity Plus: 3C Assay for Intercellular Adhesion Molecule 1 (ICAM1) Biomarker Activity (AID 2283003); conditions: primary human endothelial cells (HUVEC); actives raise or lower the signal
# How it was run: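 Using DMSO as baseline, bidirectional curve fitting was applied to ICAM-1 ELISA signals from HUVEC in the 3C system, measured 24 h after compound addition.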
# [13] = BSK_3C_Proliferation: Cell Proliferation Assessment in the BioMAP Diversity Plus: 3C Assay (AID 2283006); conditions: primary human endothelial cells (HUVEC);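 on AC50: potency may reflect either rise or fall in cell number versus DMSO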
# How it was run: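 Measured here: sulforhodamine B (0.1%) staining of TCA-fixed sub-confluent umbilical vein endothelial cultures 48 h post-dosing, absorbance 560 nm. DMSO served as negative control and baseline; both signal gain and loss were modelled.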
# [14] = target: Peroxisome proliferator-activated receptor gamma (Homo sapiens) (UniProt P37231); assay: ATG_PPARg_TRANS: Attagene TRANS-FACTORIAL HepG2 Assay for human Peroxisome Proliferator-activated Receptor-gamma (PPARg) (AID 2283007; active means hit-call score of the fitted dose curve at least 0.9, where 1 is the maximum)
# How it was run: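 Read-out: reporter mRNA induction, detected by fluorescence after RT-PCR and capillary electrophoresis. Transiently transfected human HepG2 liver cells carrying a chimeric NR-Gal4 construct were dosed for 24 h; activity was fitted upward relative to DMSO.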
# [15] = target: Nuclear receptor subfamily 1 group I member 2 (Homo sapiens) (UniProt O75469); assay: ATG_PXR_TRANS: Attagene TRANS-FACTORIAL HepG2 Assay for human Pregnane X Receptor (PXR) (AID 2283008; active means hit-call score of the fitted dose curve at least 0.9, where 1 is the maximum)
# How it was run: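 HepG2 transfected (FuGene 6) with GAL4-UAS reporter units + PXR-Gal4 chimera; dosed 24 h. Total RNA → oligo(dT) RT → PCR → 6-FAM primer extension → HpaI cut → CE. Gain-of-signal vs DMSO.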
# [16] = target: human RAR-related Orphan Receptor beta (RORb), RORB (gene 6096) (UniProt Q92753); assay: ATG_RORb_TRANS: Attagene TRANS-FACTORIAL HepG2 Assay for human RAR-related Orphan Receptor beta (RORb) (AID 2283010; active means hit-call score of the fitted dose curve at least 0.9, where 1 is the maximum)
# How it was run: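 Multiplexed transcription-factor reporter assay: HepG2 cells transiently carrying NR-Gal4/GAL4-UAS constructs, 24 h treatment, mRNA quantified by RT-PCR plus capillary electrophoresis fluorescence; activity scored as induction over DMSO.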
# [17] = ATG_NF_kB_CIS: Attagene CIS-FACTORIAL HepG2 Assay for human Nuclear Factor Kappa B (NF-kB) (AID 2282991); conditions: HepG2 Attagene cis-factorial NF-kB reporter mRNA; actives raise or lower the signal
# How it was run: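 Read-out: reporter transcript levels quantified by RT-PCR plus capillary electrophoresis of 6-FAM-labelled, HpaI-cut fragments. Transfected HepG2 cells, 24 h compound exposure, endogenous NF-kB-driven cis element; gain or loss scored versus DMSO.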
# [18] = target: human Retinoic Acid Receptor beta (RARb), RARB (gene 5915) (UniProt P10826); assay: ATG_RARb_TRANS: Attagene TRANS-FACTORIAL HepG2 Assay for human Retinoic Acid Receptor beta (AID 2283004; active means hit-call score of the fitted dose curve at least 0.9, where 1 is the maximum)
# How it was run: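 Readout is reporter mRNA induction: RNA reverse-transcribed, PCR-amplified, FAM-labelled, HpaI-cut and resolved by capillary electrophoresis. Transiently transfected HepG2 cells carrying exogenous NR–Gal4 chimeras were dosed for 24 h; activity fitted upward relative to DMSO.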
# [19] = target: Retinoic acid receptor alpha (Homo sapiens) (UniProt P10276); assay: ATG_RARa_TRANS: Attagene TRANS-FACTORIAL HepG2 Assay for human Retinoic Acid Receptor alpha (RARa) (AID 2283005; active means hit-call score of the fitted dose curve at least 0.9, where 1 is the maximum)
# How it was run: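 HepG2 cells transiently transfected with multiple reporter units expressing chimeric RARα-GAL4 fusion, with GAL4-UAS-driven reporters. After 24 h compound exposure, reporter mRNA induction quantified by RT-PCR and capillary electrophoresis with fluorescent labeling; gain-of-signal fitted relative to DMSO control.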
# [20] = target: human Retinoic Acid Receptor gamma (RARg), RARG (gene 5916) (UniProt P13631); assay: ATG_RARg_TRANS: Attagene TRANS-FACTORIAL HepG2 Assay for human Retinoic Acid Receptor gamma (RARg) (AID 2283009; active means hit-call score of the fitted dose curve at least 0.9, where 1 is the maximum)
# How it was run: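 Gain-of-signal relative to DMSO is reported from fluorescent capillary electrophoresis of RT-PCR reporter products. These came from HepG2 cells expressing transfected RARg-GAL4 chimeras with UAS reporters, harvested 24 h after dosing.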
# human Retinoic Acid Receptor beta (RARb), RARB (gene 5915), sequence (P10826 whole entry, looked up, the tested form may be a part): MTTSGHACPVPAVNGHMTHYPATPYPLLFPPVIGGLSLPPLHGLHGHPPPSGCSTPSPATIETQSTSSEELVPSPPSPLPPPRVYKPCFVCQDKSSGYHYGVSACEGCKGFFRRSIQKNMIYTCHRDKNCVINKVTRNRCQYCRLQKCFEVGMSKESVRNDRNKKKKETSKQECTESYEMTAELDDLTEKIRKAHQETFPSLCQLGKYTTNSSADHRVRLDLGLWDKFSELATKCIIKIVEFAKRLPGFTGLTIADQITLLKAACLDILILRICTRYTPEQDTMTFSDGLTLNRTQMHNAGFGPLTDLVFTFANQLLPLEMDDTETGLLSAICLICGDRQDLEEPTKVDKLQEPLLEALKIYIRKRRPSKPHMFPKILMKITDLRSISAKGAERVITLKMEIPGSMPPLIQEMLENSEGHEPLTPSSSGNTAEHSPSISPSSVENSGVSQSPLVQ
# Cellular tumor antigen p53 (Homo sapiens), sequence (P04637 whole entry, looked up, the tested form may be a part): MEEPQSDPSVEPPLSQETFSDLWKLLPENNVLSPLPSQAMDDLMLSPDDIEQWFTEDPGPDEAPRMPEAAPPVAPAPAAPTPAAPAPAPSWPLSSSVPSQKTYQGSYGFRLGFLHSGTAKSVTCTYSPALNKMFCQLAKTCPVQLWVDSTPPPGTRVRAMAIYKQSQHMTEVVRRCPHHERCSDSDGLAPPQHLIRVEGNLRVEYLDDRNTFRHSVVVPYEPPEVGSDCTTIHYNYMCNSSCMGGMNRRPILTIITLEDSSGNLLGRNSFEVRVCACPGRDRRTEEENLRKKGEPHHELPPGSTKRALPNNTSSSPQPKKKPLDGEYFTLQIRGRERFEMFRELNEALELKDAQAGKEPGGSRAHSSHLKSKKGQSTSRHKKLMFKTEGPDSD
# human Peroxisome Proliferator-activated Receptor alpha (PPARa), PPARA (gene 5465), sequence (Q07869 whole entry, looked up, the tested form may be a part): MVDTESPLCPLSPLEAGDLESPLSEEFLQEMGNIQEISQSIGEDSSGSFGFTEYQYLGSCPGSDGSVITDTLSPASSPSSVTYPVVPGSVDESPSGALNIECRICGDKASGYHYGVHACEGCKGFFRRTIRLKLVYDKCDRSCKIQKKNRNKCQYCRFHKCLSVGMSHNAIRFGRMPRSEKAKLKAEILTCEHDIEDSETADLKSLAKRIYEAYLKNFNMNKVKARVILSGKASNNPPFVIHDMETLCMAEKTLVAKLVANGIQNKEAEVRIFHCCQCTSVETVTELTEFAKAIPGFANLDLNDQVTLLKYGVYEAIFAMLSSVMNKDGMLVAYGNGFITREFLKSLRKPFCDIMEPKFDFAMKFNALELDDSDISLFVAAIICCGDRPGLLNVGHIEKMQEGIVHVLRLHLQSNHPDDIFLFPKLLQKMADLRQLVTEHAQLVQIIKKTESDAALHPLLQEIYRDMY
# Peroxisome proliferator-activated receptor gamma (Homo sapiens), sequence (P37231 whole entry, looked up, the tested form may be a part): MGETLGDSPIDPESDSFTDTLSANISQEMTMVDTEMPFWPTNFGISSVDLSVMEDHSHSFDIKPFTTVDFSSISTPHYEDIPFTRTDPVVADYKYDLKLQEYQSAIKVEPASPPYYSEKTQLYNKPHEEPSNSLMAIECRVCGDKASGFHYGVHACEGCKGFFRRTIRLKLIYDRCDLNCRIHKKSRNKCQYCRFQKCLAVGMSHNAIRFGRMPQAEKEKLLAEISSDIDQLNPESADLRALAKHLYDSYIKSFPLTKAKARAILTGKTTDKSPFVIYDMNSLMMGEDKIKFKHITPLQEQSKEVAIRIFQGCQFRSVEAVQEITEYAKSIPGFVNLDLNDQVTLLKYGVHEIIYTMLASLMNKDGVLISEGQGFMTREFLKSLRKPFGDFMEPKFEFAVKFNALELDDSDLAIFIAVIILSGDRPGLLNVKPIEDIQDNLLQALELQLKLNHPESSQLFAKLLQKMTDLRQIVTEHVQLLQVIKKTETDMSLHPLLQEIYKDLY
# human Retinoic Acid Receptor gamma (RARg), RARG (gene 5916), sequence (P13631 whole entry, looked up, the tested form may be a part): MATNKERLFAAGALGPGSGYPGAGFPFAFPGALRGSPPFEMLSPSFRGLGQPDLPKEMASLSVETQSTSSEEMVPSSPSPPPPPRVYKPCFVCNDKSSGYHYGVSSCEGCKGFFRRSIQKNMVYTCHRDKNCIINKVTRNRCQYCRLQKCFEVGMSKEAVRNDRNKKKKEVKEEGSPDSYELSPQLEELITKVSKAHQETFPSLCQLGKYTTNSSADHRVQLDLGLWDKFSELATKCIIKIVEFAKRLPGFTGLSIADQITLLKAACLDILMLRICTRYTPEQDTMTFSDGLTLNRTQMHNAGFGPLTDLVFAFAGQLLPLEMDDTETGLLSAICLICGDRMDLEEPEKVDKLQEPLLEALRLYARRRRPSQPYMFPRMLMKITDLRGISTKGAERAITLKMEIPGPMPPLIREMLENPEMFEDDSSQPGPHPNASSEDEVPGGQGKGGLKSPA
# human RAR-related Orphan Receptor beta (RORb), RORB (gene 6096), sequence (Q92753 whole entry, looked up, the tested form may be a part): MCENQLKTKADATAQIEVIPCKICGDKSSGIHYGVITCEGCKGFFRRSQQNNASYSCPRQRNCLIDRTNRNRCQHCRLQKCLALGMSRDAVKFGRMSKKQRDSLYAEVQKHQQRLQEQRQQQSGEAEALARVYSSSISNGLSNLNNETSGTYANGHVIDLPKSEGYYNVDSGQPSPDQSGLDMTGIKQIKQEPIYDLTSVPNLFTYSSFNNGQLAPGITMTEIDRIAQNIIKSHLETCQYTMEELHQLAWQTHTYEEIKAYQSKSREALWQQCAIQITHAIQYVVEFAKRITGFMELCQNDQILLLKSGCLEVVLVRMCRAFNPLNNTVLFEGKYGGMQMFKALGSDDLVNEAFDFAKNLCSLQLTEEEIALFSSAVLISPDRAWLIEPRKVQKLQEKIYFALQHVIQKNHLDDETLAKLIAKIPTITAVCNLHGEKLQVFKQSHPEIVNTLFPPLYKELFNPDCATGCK
# Myc proto-oncogene protein (Homo sapiens), sequence (P01106 whole entry, looked up): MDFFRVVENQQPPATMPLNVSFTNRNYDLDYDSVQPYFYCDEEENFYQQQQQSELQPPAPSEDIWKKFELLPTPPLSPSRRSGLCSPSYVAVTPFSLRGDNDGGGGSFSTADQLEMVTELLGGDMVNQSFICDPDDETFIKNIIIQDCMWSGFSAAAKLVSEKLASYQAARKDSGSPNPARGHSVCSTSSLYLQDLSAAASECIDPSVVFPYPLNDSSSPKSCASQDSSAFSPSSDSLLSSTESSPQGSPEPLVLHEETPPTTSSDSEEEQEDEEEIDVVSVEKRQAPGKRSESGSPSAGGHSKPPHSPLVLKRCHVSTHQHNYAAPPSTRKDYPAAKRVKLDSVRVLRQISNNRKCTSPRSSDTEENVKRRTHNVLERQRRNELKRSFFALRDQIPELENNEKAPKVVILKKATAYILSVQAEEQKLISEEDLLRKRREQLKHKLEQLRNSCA
# Nuclear receptor subfamily 1 group I member 2 (Homo sapiens), sequence (O75469 whole entry, looked up, the tested form may be a part): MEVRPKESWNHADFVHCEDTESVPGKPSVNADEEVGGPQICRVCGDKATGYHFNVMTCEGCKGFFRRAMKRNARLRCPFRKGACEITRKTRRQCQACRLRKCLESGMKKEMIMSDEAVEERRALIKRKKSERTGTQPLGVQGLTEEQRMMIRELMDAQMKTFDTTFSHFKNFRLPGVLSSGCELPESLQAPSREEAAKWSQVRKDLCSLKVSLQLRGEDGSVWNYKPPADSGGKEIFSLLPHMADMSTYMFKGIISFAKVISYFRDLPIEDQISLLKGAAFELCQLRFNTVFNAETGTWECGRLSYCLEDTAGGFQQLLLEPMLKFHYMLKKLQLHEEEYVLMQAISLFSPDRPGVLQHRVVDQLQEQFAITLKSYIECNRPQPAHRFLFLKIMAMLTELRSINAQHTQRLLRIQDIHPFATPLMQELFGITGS
# human Peroxisome Proliferator-activated Receptor delta (PPARd), PPARD (gene 5467), sequence (Q03181 whole entry, looked up, the tested form may be a part): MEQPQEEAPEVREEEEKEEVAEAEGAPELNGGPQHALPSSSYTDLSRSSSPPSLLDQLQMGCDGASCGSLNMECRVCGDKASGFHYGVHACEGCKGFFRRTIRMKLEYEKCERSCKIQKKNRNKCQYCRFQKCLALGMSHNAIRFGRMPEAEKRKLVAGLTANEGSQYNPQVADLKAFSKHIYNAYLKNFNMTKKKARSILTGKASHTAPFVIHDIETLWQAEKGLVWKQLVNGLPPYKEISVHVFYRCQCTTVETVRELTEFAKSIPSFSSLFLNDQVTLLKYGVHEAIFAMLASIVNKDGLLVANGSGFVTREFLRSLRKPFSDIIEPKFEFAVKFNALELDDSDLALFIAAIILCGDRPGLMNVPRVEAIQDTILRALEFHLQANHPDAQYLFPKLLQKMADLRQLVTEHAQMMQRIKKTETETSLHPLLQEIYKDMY
# Retinoic acid receptor alpha (Homo sapiens), sequence (P10276 whole entry, looked up, the tested form may be a part): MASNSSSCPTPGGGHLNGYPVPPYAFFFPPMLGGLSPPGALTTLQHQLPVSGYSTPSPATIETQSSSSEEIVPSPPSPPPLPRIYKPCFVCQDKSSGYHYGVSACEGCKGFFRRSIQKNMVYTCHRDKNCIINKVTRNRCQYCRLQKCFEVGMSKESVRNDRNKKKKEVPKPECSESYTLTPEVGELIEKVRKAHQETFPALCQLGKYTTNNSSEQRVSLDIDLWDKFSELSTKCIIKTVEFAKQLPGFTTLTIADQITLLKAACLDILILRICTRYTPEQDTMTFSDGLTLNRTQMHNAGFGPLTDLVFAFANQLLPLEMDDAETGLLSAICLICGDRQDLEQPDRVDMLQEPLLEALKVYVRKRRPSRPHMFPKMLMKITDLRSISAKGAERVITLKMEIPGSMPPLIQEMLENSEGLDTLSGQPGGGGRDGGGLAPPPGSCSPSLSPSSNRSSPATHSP
smiles,measurement,setting,value
COc1ccc(C(=O)Nc2nc3ccccc3c(NCc3ccccc3)c2C#N)cc1,outcome,[1],inactive
same,outcome,[2],inactive
same,AC50,[3],0.952 µM (active)
same,AC50,[4],7.37 µM (active)
same,outcome,[5],inactive
same,outcome,[6],inactive
same,outcome,[7],inactive
same,outcome,[8],inactive
same,outcome,[9],inactive
same,outcome,[10],inactive
same,outcome,[11],inactive
same,outcome,[12],inactive
same,AC50,[13],9.43 µM (active)
same,AC50,[14],1.45 µM (active)
same,AC50,[15],0.585 µM (active)
same,outcome,[16],inactive
O=[Si]=O,outcome,[1],inactive
same,outcome,[17],inactive
same,outcome,[3],inactive
same,outcome,[4],inactive
same,outcome,[5],inactive
same,outcome,[6],inactive
same,outcome,[7],inactive
same,outcome,[8],inactive
same,outcome,[9],inactive
same,outcome,[10],inactive
same,outcome,[12],inactive
same,outcome,[18],inactive
same,outcome,[19],inactive
same,outcome,[13],inactive
same,outcome,[14],inactive
same,outcome,[15],inactive
same,outcome,[20],inactive
same,outcome,[16],inactive
O=C(NS(=O)(=O)/C=C/c1cccs1)c1ccc(F)cc1Br,outcome,[1],inactive
same,outcome,[2],inactive
same,AC50,[3],44.7 µM (active)
same,outcome,[4],inactive
same,outcome,[6],inactive
same,outcome,[7],inactive
same,outcome,[8],inactive
same,outcome,[9],inactive
same,outcome,[12],inactive
same,AC50,[13],2.87 µM (active)
same,AC50,[14],21.6 µM (active)
same,AC50,[15],11.4 µM (active)
same,outcome,[16],inactive
O=C(O)CN(CC(=O)O)CC(=O)O,outcome,[1],inactive
same,outcome,[17],inactive
same,outcome,[3],inactive
same,outcome,[4],inactive
same,outcome,[5],inactive
same,outcome,[6],inactive
same,outcome,[7],inactive
same,outcome,[8],inactive
same,outcome,[9],inactive
same,outcome,[10],inactive
same,outcome,[11],inactive
same,outcome,[12],inactive
same,outcome,[13],inactive
same,outcome,[20],inactive
CC(C)c1cccc(C(C)C)c1NC(=O)NS(=O)(=O)c1cc(C(C)(C)O)co1,outcome,[1],inactive
same,outcome,[2],inactive
same,outcome,[3],inactive
same,outcome,[4],inactive
same,outcome,[5],inactive
same,outcome,[6],inactive
same,outcome,[7],inactive
same,outcome,[8],inactive
same,outcome,[9],inactive
same,outcome,[10],inactive
same,outcome,[12],inactive
same,outcome,[18],inactive
same,outcome,[13],inactive
same,AC50,[15],9.03 µM (active)
same,outcome,[20],inactive
same,outcome,[16],inactive
Cc1ccc(-c2cc(C(F)(F)F)nn2-c2ccc(S(N)(=O)=O)cc2)cc1,outcome,[1],inactive
same,outcome,[2],inactive
same,outcome,[17],inactive
same,AC50,[3],5.72 µM (active)
same,outcome,[4],inactive
same,AC50,[6],31.7 µM (active)
same,AC50,[7],24.6 µM (active)
same,AC50,[8],33.9 µM (active)
same,AC50,[9],31 µM (active)
same,AC50,[12],36.8 µM (active)
same,outcome,[18],inactive
same,outcome,[19],inactive
same,AC50,[13],20 µM (active)
same,outcome,[14],inactive
same,outcome,[15],inactive
same,outcome,[20],inactive
CC1=C(C)S(=O)(=O)CCS1(=O)=O,outcome,[1],inactive
same,outcome,[17],inactive
same,AC50,[3],17.8 µM (active)
same,outcome,[4],inactive
same,AC50,[5],130 µM (active)
same,outcome,[6],inactive
same,outcome,[7],inactive
same,outcome,[8],inactive
same,outcome,[9],inactive
same,outcome,[10],inactive
same,outcome,[12],inactive
same,outcome,[13],inactive
same,AC50,[14],77.8 µM (active)
same,outcome,[15],inactive
